Laboratory results reported in PubChem BioAssay (EPA / NIEHS).
Results filed as inconclusive are left out. The source made the active and inactive calls. How the source made its calls, unless noted: active means hit-call score of the fitted dose curve at least 0.9, where 1 is the maximum; inactive means score below 0.9.

Tests used:
[1] = APR_HepG2_MicrotubuleCSK_1hr: Apredica 1-hour HepG2 Assay for Microtubule CSK Stabilty (AID 2282669); conditions: HepG2 microtubule cytoskeleton imaging, actives raise or lower the signal
Procedure, shortened: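 HepG2 cells exposed 1 h to 0.39–200 uM compound (0.5% DMSO, duplicates), then formaldehyde-fixed, permeabilized and immunostained for alpha-tubulin with Hoechst nuclei. Imaged by ArrayScan high-content analysis; bidirectional fit versus DMSO.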

[2] = APR_HepG2_p53Act_1hr: Apredica 1-hour HepG2 Assay for p53 Activation (AID 2282671); conditions: high-content imaging, actives raise or lower the signal
Procedure, shortened: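 HepG2 cells treated 1 h with compound at 0.39–200 uM (10 concentrations, duplicate) in 0.5% DMSO. Formaldehyde-fixed, permeabilised cells immunostained for p53 with Hoechst 33342; high-content imaging, bidirectional fit versus DMSO.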

[3] = APR_HepG2_MitoticArrest_1hr: Apredica 1-hour HepG2 Assay for Mitotic Arrest (AID 2282672); conditions: high-content imaging, actives raise or lower the signal
Procedure, shortened: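 HepG2 cells exposed 1 hr to compounds at 0.39–200 uM (0.5% v/v DMSO final), then fixed in 3.7% formaldehyde and immunostained for phospho-histone H3 with Hoechst 33342. Mitotic arrest scored by automated fluorescence imaging, fitted bidirectionally versus DMSO.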

[4] = APR_HepG2_P-H2AX_1hr: Apredica 1-hour HepG2 Assay for H2AX Phosphorylation (AID 2282673); conditions: high-content imaging, actives raise or lower the signal
Procedure, shortened: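 HepG2 dosed 1 hr at 0.39-200 uM (0.5% DMSO final), duplicate. Fixed in 3.7% formaldehyde, Triton permeabilized, immunostained for phospho-histone H2A.x (1:200) with Hoechst 33342; ArrayScan 20x imaging, bidirectional fit vs DMSO.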

[5] = APR_HepG2_MitoMembPot_1hr: Apredica 1-hour HepG2 Assay for Mitochondrial Membrane Potential (AID 2282675); conditions: imaging, actives raise or lower the signal
Procedure, shortened: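 HepG2 cells dosed 1 hour with 0.39–200 uM compound in duplicate, 0.5% DMSO final. MitoTracker Red CMXRos (250 nM, 30 min) loaded before formaldehyde fixation; fluorescence quantified by high-content imaging, bidirectional fitting versus DMSO.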

[6] = APR_HepG2_CellCycleArrest_24hr: Apredica 24-hour HepG2 Assay for Cell Cycle Arrest (AID 2282905); conditions: imaging, actives raise or lower the signal;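 further: cell cycle arrest scored as ratio of 2N to 4N nuclear DNA content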
Procedure, shortened: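 Cell cycle arrest is scored from nuclear DNA content measured by high-content imaging of Hoechst 33342-stained HepG2 cells following 24-hour treatment at ten concentrations up to 200 uM, with DMSO as baseline.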

[7] = APR_HepG2_StressKinase_1hr: Apredica 1-hour HepG2 Assay for Stress Kinase (AID 2282906); conditions: HepG2 stress kinase (phospho-c-Jun) imaging, actives raise or lower the signal
Procedure, shortened: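 HepG2 cells dosed 0.39-200 uM (0.5% DMSO) for 1 h, then formaldehyde-fixed. Stress kinase read by phospho-c-Jun immunofluorescence using high-content imaging; bidirectional fit vs DMSO.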

[8] = APR_HepG2_NuclearSize_24hr: Apredica 24-hour HepG2 Assay for Nuclear Size (AID 2282907); conditions: high-content imaging, actives raise or lower the signal
Procedure, shortened: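 Compounds in DMSO (final 0.5%) were added to human HepG2 hepatoma cells at ten concentrations up to 200 uM for 24 hr. Fixed nuclei were stained with Hoechst 33342, and nuclear diameter was quantified from automated images.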

[9] = APR_HepG2_CellLoss_24hr: Apredica 24-hour HepG2 Assay for Cell Loss (AID 2282908); conditions: high-content imaging;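 on AC50: fit in both directions so a hit may be cell loss or gain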
Procedure, shortened: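 Cell number is quantified by fluorescence imaging of Hoechst 33342-stained nuclei following dosing at 0.39–200 uM in 0.5% DMSO. Curves are fitted in both directions from the DMSO baseline.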

[10] = APR_HepG2_MicrotubuleCSK_24hr: Apredica 24-hour HepG2 Assay for Microtubule CSK Stabilty (AID 2282909); conditions: HepG2 microtubule cytoskeleton imaging, actives raise or lower the signal
Procedure, shortened: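 Steps: dose HepG2 for 24 h (0.39–200 uM, 0.5% DMSO); fix 30 min in 3.7% formaldehyde at room temperature; permeabilize; stain alpha-tubulin 60 min; image microtubule cytoskeleton at 20x. Signal change fitted in both directions relative to DMSO.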

[11] = APR_HepG2_MitoMembPot_24hr: Apredica 24-hour HepG2 Assay for Mitochondrial Membrane Potential (AID 2282911); conditions: imaging, actives raise or lower the signal
Procedure, shortened: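 Human hepatoma HepG2 cultures received ten compound concentrations up to 200 uM for 24 hr. Membrane-potential dye signal, captured by automated fluorescence microscopy, was scored for gain or loss against DMSO controls.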

[12] = APR_HepG2_MitoMass_24hr: Apredica 24-hour HepG2 Assay for Mitochondrial Mass (AID 2282912); conditions: high-content imaging, actives raise or lower the signal
Procedure, shortened: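 The liver line HepG2 was dosed in duplicate across a 0.39–200 uM series, with final DMSO held at 0.5% v/v, and harvested at 24 hr. High-content imaging measured mitochondrial dye staining.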

[13] = APR_HepG2_p53Act_24hr: Apredica 24-hour HepG2 Assay for p53 Activation (AID 2282913); conditions: high-content imaging, actives raise or lower the signal;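 further: p53 protein immunofluorescence averaged per cell in HepG2 with Hoechst nuclei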
Procedure, shortened: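 Automated fluorescence imaging quantifies p53 immunostaining in HepG2 cells after a 24 hr exposure (0.39–200 uM, duplicate, 0.5% DMSO). Nuclei are located by Hoechst 33342 staining.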

[14] = APR_HepG2_CellCycleArrest_72hr: Apredica 72-hour HepG2 Assay for Cell Cycle Arrest (AID 2282914); conditions: high-content imaging, actives raise or lower the signal
Procedure, shortened: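 Cell cycle arrest in HepG2 was scored from nuclear DNA content after 72 hr compound treatment (0.39–200 uM). Activity, either gain or loss, was fitted against the DMSO baseline.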

[15] = ACEA_ER_80hr: ACEA Biosciences xCELLigence Real-Time Cell Analysis on Estrogen Receptor Agonism for Proliferation (AID 2282667; active means hit-call score of the fitted dose curve at least 0.9, where 1 is the maximum); conditions: T47D proliferation, impedance (xCELLigence), 80 h
Procedure, shortened: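 Cell-growth kinetics were measured by impedance in T47D cells treated continuously with compound (top 100 uM final, 1:4 steps, 8 points). Activity at 80 h was scored as signal gain over the DMSO baseline.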

[16] = APR_HepG2_CellLoss_1hr: Apredica 1-hour HepG2 Assay for Cell Loss (AID 2282668); conditions: high-content imaging;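 further: curves fitted both ways against DMSO so gain or loss of cells counts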
Procedure, shortened: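 HepG2 cells were treated for 1 h with compound at 0.39–200 uM, in duplicate, in 0.5% DMSO. After formaldehyde fixation, Hoechst 33342-stained nuclei were imaged on an ArrayScan to count cells. Data were fitted bidirectionally versus DMSO.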

[17] = APR_HepG2_NuclearSize_1hr: Apredica 1-hour HepG2 Assay for Nuclear Size (AID 2282670); conditions: high-content imaging, actives raise or lower the signal
Procedure, shortened: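 HepG2 cells dosed 1 hr with 0.39–200 uM compound (0.5% DMSO), formaldehyde-fixed, Hoechst 33342-stained and imaged at 20x; nuclear diameter from nuclear stain, fitted bidirectionally against DMSO.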

[18] = APR_HepG2_MitoMass_1hr: Apredica 1-hour HepG2 Assay for Mitochondrial Mass (AID 2282674); conditions: high-content imaging, actives raise or lower the signal
Procedure, shortened: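 HepG2 cells dosed 1 hr with 0.39-200 uM compound (0.5% DMSO), duplicate wells. Mitochondria stained with 250 nM MitoTracker Red CMXRos for 30 min before formaldehyde fixation, imaged at 20x by ArrayScan; bidirectional fit versus DMSO.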

[19] = APR_HepG2_MitoticArrest_24hr: Apredica 24-hour HepG2 Assay for Mitotic Arrest (AID 2282910); conditions: high-content imaging, actives raise or lower the signal
Procedure, shortened: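 Compounds are dosed onto HepG2 cells across ten concentrations up to 200 uM for 24 hr. Cells are then fixed in 3.7% formaldehyde, permeabilised, and labelled for phospho-histone H3 and nuclei; images are scored by cell cycle analysis and fitted bidirectionally relative to DMSO.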

Measured: AC50

CC(C)Nc1nc(Cl)nc(NC(C)C)n1
active: [11] 110 µM
not listed: [15] | [16] | [17] | [18] | [19]
inactive: all other assays above

CN=C=S
active: [6] 69.2 µM | [14] 54.7 µM
not listed: [1] | [18] | [19]
inactive: all other assays above

CCNC(=O)NC(=O)C(C#N)=NOC
not listed: [1] | [2] | [13] | [15] | [16] | [17]
inactive: all other assays above

COCC(=O)N(c1c(C)cccc1C)C(C)C(=O)OC (configuration not stated)
not listed: [1] | [3] | [17] | [18] | [19]
inactive: all other assays above

Clc1nc(Cl)nc(Nc2ccccc2Cl)n1
not listed: [16] | [17] | [19]
inactive: all other assays above

CC(C)C1(C)N=C(c2ncccc2C(=O)O)NC1=O (configuration not stated)
not listed: [3] | [16] | [17]
inactive: all other assays above

CC(C)=CC1C(C(=O)OCc2coc(Cc3ccccc3)c2)C1(C)C (configuration not stated)
active: [5] 98.4 µM | [6] 62.5 µM | [11] 100 µM | [14] 31.7 µM
not listed: [2] | [3] | [13] | [15] | [17] | [18]
inactive: all other assays above

CC1(C)C(C(=O)OC(C#N)c2cccc(Oc3ccccc3)c2)C1(C)C (configuration not stated)
not listed: [1] | [3] | [15] | [18] | [19]
inactive: all other assays above

C=C(C)CN(CC)c1c([N+](=O)[O-])cc(C(F)(F)F)cc1[N+](=O)[O-]
not listed: [1] | [3] | [15] | [18] | [19]
inactive: all other assays above

CCSC(=O)N1CCCCCC1
not listed: [15] | [16] | [19]
inactive: all other assays above

COC(=O)NS(=O)(=O)c1ccc(N)cc1
not listed: [1] | [3] | [15] | [18] | [19]
inactive: all other assays above

CNC(=O)Oc1cccc2ccccc12
active: [4] 57.9 µM | [9] 50.5 µM
not listed: [1] | [15] | [17] | [19]
inactive: all other assays above

CNC(=O)N(C)c1nnc(C(C)(C)C)s1
not listed: [1] | [3] | [18] | [19]
inactive: all other assays above

Cc1cnc(C2=NC(C)(C(C)C)C(=O)N2)c(C(=O)O)c1 (configuration not stated)
not listed: [1] | [3] | [15] | [16] | [17] | [18] | [19]
inactive: all other assays above

N#Cc1c[nH]cc1-c1cccc2c1OC(F)(F)O2
active: [6] 26.9 µM | [9] 22.4 µM | [11] 53.6 µM | [14] 39.8 µM
not listed: [3] | [16] | [17] | [18]
inactive: all other assays above

CCCCOCN(C(=O)CCl)c1c(CC)cccc1CC
active: [7] 47.5 µM | [9] 35.3 µM | [10] 31.2 µM
not listed: [1] | [15] | [16] | [17] | [19]
inactive: all other assays above

O=C1C2CC=CCC2C(=O)N1SC(Cl)(Cl)Cl (configuration not stated)
active: [4] 81.7 µM | [6] 33.4 µM | [7] 87.6 µM | [8] 59.3 µM | [9] 54.6 µM | [10] 24.1 µM | [13] 28.5 µM
not listed: [1] | [3] | [15] | [19]
inactive: all other assays above

CC1(C)CON(Cc2ccccc2Cl)C1=O
not listed: [1] | [15] | [18]
inactive: all other assays above
